# Compound activity deposited in PubChem by several laboratories.
# Hits are enriched below; roughly 4.4% of the tested compounds scored in any of these assays.
# tim23-1 inh: tim23-1 yeast growth inhibition | 1.3% of 330,000 active | AID 463212 | inhibition, % at 20 µM | S. cerevisiae tim23-1 growth, BacTiter-Glo luminescence, 24 h;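 active = growth inhibition of the mutant yeast at or above 50%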;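 also: temperature-sensitive mutant grown at 25 °C; plate controls were DMSO-treated mutant yeast for no effect and medium wells lacking yeast for full effect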
# tim10-1 inh: growth inhibitors of tim10-1 mutant yeast. 2.2% of 330,000 active. S. cerevisiae tim10-1 ts strain growth, BacTiter-Glo, 24 h. inhibition, % at 20 µM;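 active = inhibition of at least 40%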;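 also: mutant grown at 25 °C; 0% = DMSO wells with yeast and 100% = wells holding no yeast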
# TIM10 inh: growth inhibitors of TIM10 yeast strain; S. cerevisiae TIM10 strain growth, BacTiter-Glo luminescence, 24 h; inhibition, % at 10 µM; 1.4% of 330,000 active; AID 463195;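 active = inhibition of 40% or more at the single tested concentration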;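 also: wild-type TIM10 isogenic control strain grown at permissive 25 °C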
# PfHsp90 yeast 2: growth inhibition of yeast expressing Plasmodium Hsp90. S. cerevisiae expressing PfHsp90, BacTiter-Glo ATP, 48 h; yeast lacking PDR1 and PDR3 efflux regulators. 0.32% of 310,000 active. inhibition, % at 9.4 µM;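 active = every replicate shows inhibition above about 80%, whatever the replicate mean, limit read from the data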;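 also: 0% = DMSO neutral controls and 100% = 20 µM radicicol positive controls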
# SKKanGAS inh: SKKanGAS growth inhibition | 1.3% of 300,000 active | AID 1662 | inhibition, % at 7.5 µM | S. pyogenes SKKanGAS, kanamycin growth, BacTiter-Glo, 6 h;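 active = mean replicate score, as percent of positive control median, at least 50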;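 also: strain carries kanamycin resistance gene driven by streptokinase promoter and grows in 40 µg/ml kanamycin; loss of luminescence reflects streptokinase promoter inhibition or plain growth inhibition; 0% = median of DMSO wells and 100% = positive control at its reference dose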
# tim10-1 conf: tim10-1 yeast growth inhibition, confirmed; shares compounds with tim10-1 inh; S. cerevisiae tim10-1 ts strain growth, BacTiter-Glo, 24 h; inhibition, % at 20 µM; 56% of 7,400 active;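 active = inhibition of yeast growth at or above a set limit in either of two repeat tests at 20 µM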;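 also: tim10-1 mutant grown at permissive 25 °C to find synthetic lethal compounds; 0% = DMSO yeast wells and 100% = medium wells without yeast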
# * hit, by the source's call; . = no result shown.
SMILES,tim23-1 inh,tim10-1 inh,TIM10 inh,PfHsp90 yeast 2,SKKanGAS inh,tim10-1 conf
C[C@]12C=CC(=O)C=C1CC[C@@H]1[C@@H]2[C@@H](O)C[C@@]2(C)[C@H]1CC[C@]2(O)C(=O)CO,-11,4,2,2,-7,.
COc1ccc(Nc2cc(Nc3cccc(OC)c3)ncn2)cc1,17,3,-34,-3,4,.
CCC(C)Oc1nc(C)cc(C)c1S(=O)(=O)c1ccccc1C (stereo not drawn),42,44*,24,6,5,23
COc1ccc(S(=O)(=O)n2nc(OC(=O)c3ccco3)cc2N)cc1,33,41*,-2,42,5,24
CN(CC(=O)O/N=C(\N)c1ccccn1)S(=O)(=O)c1ccccc1,-4,26,0,-24,-11,.
Cc1ccccc1C(=O)Oc1cc(N)n(S(=O)(=O)c2ccccc2)n1,22,48*,31,-7,2,27
CCOC(=O)c1ccc(NC(=O)c2ccc[n+]([O-])c2)cc1,-1,1,-1,-1,3,.
Cc1ccnc(NC(=O)C23CC4CC(CC(C4)C2)C3)c1,38,49*,22,-14,-7,34*
Fc1ccc(NC(=S)Nc2ccccc2N2CCOCC2)cc1Cl,32,44*,9,-25,-2,39*
CCC(C)(C)c1ccc(OCCCC[n+]2ccccc2)c(C(C)(C)CC)c1,30,46*,-120,-36,.,37*
CC1CCN(c2ccccc2NC(=O)c2ccc([N+](=O)[O-])o2)CC1,-13,16,-6,-10,-9,.
Cc1cccc2c(N=O)c(O)n(CCc3ccccc3)c12,38,41*,20,-3,-2,7
Cc1ccc(S(=O)(=O)NC(Cc2ccccc2)C(=O)NN)cc1 (stereo not drawn),2,12,4,5,-15,.
O=C(NC(=S)NC1CCCC1)c1ccccc1Br,17,17,25,3,18,.
CN1CCN(S(=O)(=O)c2ccc(Br)c3nsnc23)CC1,-10,46*,-14,.,-5,-10
CCOC(=O)c1cnc2ccc(OCC)cc2c1N(C)Cc1ccccc1,20,12,-1,.,11,.
Cc1ccccc1C(=O)/C=C1/c2ccccc2CC(C)(C)N1C,45,42*,32,.,5,21
CCN(CC(=O)Nc1cc(OC)ccc1OC)Cc1nc2ccccc2c(=O)[nH]1,14,15,3,-45,-3,.
CC(=O)C1(O)C(C)CC2C3CC(F)C4(O)CC(O)CCC4(C)C3CCC21C (stereo not drawn),.,.,.,-7,.,.
Cc1ccc(-n2c(-c3ccccc3)c[n+]3c2CCc2ccccc2-3)c(C)c1,18,43*,32,.,.,28
CCC(=O)Nc1ccc(C(=O)OCc2ccccc2)cc1,32,41*,35,.,-3,36*
COc1cc(C(=O)N2CCN(c3ccccc3Cl)CC2)ccc1OCC(=O)N1CCOCC1,0,3,8,-2,.,.
Cc1cc(NC(=O)c2sccc2C)n(-c2nc3ccccc3[nH]2)n1,44,49*,21,58,63*,24
CC(=C/c1ccccc1)/C=N/n1c(-c2ccncc2)n[nH]c1=S,45,40*,40,14,30,38*
Cc1cc(C)cc(NC(=O)c2ccc(Cn3nc(C)c(Cl)c3C)o2)c1,35,41*,36,-38,15,30*
SMILES,tim23-1 inh,tim10-1 inh,TIM10 inh,PfHsp90 yeast 2,SKKanGAS inh,tim10-1 conf
CCCOc1ccc(N2C(=O)CC(SCCN)C2=O)cc1 (stereo not drawn),9,42*,6,-20,9,24
c1ccc2c(c1)ccc1nnc(SCc3ccc4c(c3)OCCO4)n12,40,45*,16,-9,-2,29*
O=C(NC1CCN(Cc2ccccc2)CC1)c1cc(S(=O)(=O)Nc2ccc(F)cc2)ccc1Cl,8,3,5,1,.,.
CCCc1nn(C)c2c1C(c1cccnc1)C(C#N)=C(N)O2 (stereo not drawn),29,41*,3,16,-3,27
COc1ccc(NC(=O)CC2C(=O)N(C)C(=S)N2CCc2ccc(F)cc2)cc1 (stereo not drawn),15,14,7,.,6,.
CCn1nc(NS(=O)(=O)c2ccc(C)cc2)c2cc3ccccc3nc21,34,44*,-9,3,5,-9
CCc1cc(=O)oc2cc(OC3CCCCC3=O)ccc12 (stereo not drawn),35,43*,5,-30,-2,13
CC(=O)CCCC(NS(=O)(=O)CCC(Cl)(Cl)Cl)c1ccccc1 (stereo not drawn),24,-3,8,-14,-1,.
CC(C)OC(=O)/C(C#N)=C/c1c[nH]c2ccccc12,32,42*,10,-11,-16,28
COc1ccc(C(=O)O/N=C(/c2cccs2)C(C)(C)C)cc1,11,-5,-10,-20,-3,.
O=C(NCc1ccccc1CN1CCCC1)c1cc2cc(Cl)ccc2o1,-6,-11,0,-6,.,.
Nc1nc(-c2ccc([N+](=O)[O-])cc2)cc(=O)[nH]1,.,.,.,3,.,.
Cc1ccc(NC(=S)NNC(=O)c2ccccc2OC(F)F)cc1,17,40*,29,-4,-1,39*
CC(=O)c1ccc(N2CCN(C(=O)c3cc(-c4cccnc4)nc4ccc(Br)cc34)CC2)cc1,10,34,15,0,7,.
CN1CCN(C(=O)c2cc(COc3ccc(F)cc3Cl)on2)CC1c1ccccc1 (stereo not drawn),46,36,38,72,3,.
CC(C)c1nnc(NC(=O)CCS(=O)(=O)c2nc(-c3cccs3)cc(C(F)(F)F)n2)s1,44,61*,28,.,-10,45*
O=C(Nc1ccc(Cl)cc1)C1=Cc2cc(Cl)ccc2OC1,5,22,4,-17,4,.
Cc1c(O)cc2n(c1=O)-c1ccccc1C2(C)C,8,10,-7,0,19,.
CCCn1nc(NS(C)(=O)=O)c2cc3cccc(C)c3nc21,34,42*,27,.,-2,35*
Cc1nnc(SCc2cc(=O)oc3ccc4ccccc4c23)n1Cc1ccccc1,44,46*,15,3,6,24
COc1ccccc1-c1nn2c(C(F)(F)F)nnc2s1,20,45*,29,.,-3,34*
CCCCc1ccc(NC(=S)NCc2ccc(OC)cc2)cc1,25,46*,34,-6,-11,-16
COc1ccc2c(c1OC)C(=O)OC2C1c2c(cc3c(c2OC)OCO3)CCN1C (stereo not drawn),20,19,6,-2,-5,.
O=C(CNc1cccc(S(=O)(=O)N2CCCC2)c1)Nc1cccc(C(F)(F)F)c1,18,13,10,47,.,.
